SARS PLpro yeast – SARS-CoV PLP inhibition in yeast | S. cerevisiae expressing SARS-CoV PLpro, growth rescue | Potency, µM (top dose mostly 32.9 µM), for the others: at the top dose activity, positive = growth rescue, usual class: activators | actives 0.19% (n = 330,000) | AID 485353; calls by dose curve; also: potency is read from the fitted curve at half-maximal effect; 0% is about no effect; nearly all actives have a fitted effect of over 55% in size
HCV inhibitor – HCV inhibition; Huh7.5.1 HCVcc-Cre infection, luciferase reporter, 44 h; actives 3.4% (n = 340,000); AID 651820; Potency, µM (highest dose often 41.8 µM), for the others: at the top dose activity change, negative = inhibition, actives largely listed as inhibitors; also: potency is read from the fitted curve at half-maximal effect; % is scaled to controls: 0 for no effect and ±100 for the full control effect
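Antiviral activity was scored by luciferase reporter output from cells infected with HCVcc-Cre (~0.5 moi) in presence of compound, 44 h infection period, cells seeded 1,000/well 4 h prior.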
Sm TGR inh – S. mansoni TGR enzyme inhibition; actives 3% (n = 360,000); Potency, µM (top dose mostly 114 µM), for inactives: at the top dose activity change, negative = inhibition, usual class: inhibitors; purified TGR, DTNB reduction, TNB absorbance 405 nm; Q962Y6; also: potency is read from the fitted curve at half-maximal effect; % is scaled to controls: 0 for no effect and ±100 for the full control effect; nearly all actives have a fitted effect of over 60% in size
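First, TGR (20 nM dispensed) and NADPH were mixed with compound. Second, a 15 min room-temperature incubation followed. Third, further NADPH and then DTNB were added to start the reaction. Finally, TNB absorbance was monitored kinetically.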
Pf growth 96h – P. falciparum growth inhibition at 96 hour, primary screen for plastid delayed-death inhibitors; P. falciparum luciferase reporter growth, 96 h; Potency, µM (top dose mostly 28.7 µM), for the others: at the highest dose activity change, negative = inhibition, actives largely listed as inhibitors; actives 6.9% (n = 320,000); AID 504834; also: potency is read from the fitted curve at half-maximal effect; % is scaled to controls: 0 for no effect and ±100 for the full control effect
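Two-generation exposure (96 h) targets delayed-death phenotype. Reporter parasites carrying integrated firefly luciferase, in red cells at 2% hematocrit and 0.05% parasitemia final, kept at 37 C, 5% CO2; luminescence loss indicates inhibition.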
HCMV inh – inhibitors of human cytomegalovirus | activity change, negative = inhibition, % at 57.5 µM | AID 1259415 | HFF cells, HCMV-luciferase reporter, 72 h; active compounds read low | actives 4.5% (n = 410,000); in the data active = activity change below about -60%; inconclusive = no clear call, values can overlap the other calls; inactive = above about -39%; also: % is scaled to controls: 0 for no effect and ±100 for the full control effect
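Human foreskin fibroblasts infected with luciferase-reporter HCMV at MOI 1 PFU/cell, compounds at two doses. Luciferase measured 72 h post infection; normalized to buffer-only basal and Salinomycin (10uM) controls.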
Pf growth 48h – P. falciparum growth inhibition at 48 hours (one generation); P. falciparum luciferase growth in erythrocytes, 48 h; Potency, µM (titrated, usually from 28.7 µM), for inactives: at the top dose activity change, negative = inhibition, actives largely listed as inhibitors; actives 5.9% (n = 310,000); also: potency is read from the fitted curve at half-maximal effect; % is scaled to controls: 0 for no effect and ±100 for the full control effect
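Here the parasites carry a stable luciferase gene and grow inside erythrocytes in Albumax-based RPMI medium with compound for one erythrocytic cycle. Activity is scored as loss of luminescent signal.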
* marks the source's active call; other numbers are inactive results; ? = inconclusive; . = no result shown; [ ] = another dose, or the depositor's remark. Compounds with a hit are over-represented: about 15% of the library has one in this group of screens. Unless noted, calls follow the shape of the dose curve; as a rule, active = well fitted curve in the direction sought with a large enough effect; inconclusive = small, poorly fitted or top-dose-only effect, or another doubt; inactive = no such curve, though single readings can be large; an effect the other way counts as inactive or inconclusive.

SMILES	SARS PLpro yeast	HCV inhibitor	Sm TGR inh	Pf growth 96h	HCMV inh	Pf growth 48h
Cc1ccc2oc(=O)c3cc(C(=O)Nc4ccc(C)c(F)c4)sc3c2c1	.	.	?	.	-3	.
CCc1ccc(C(=O)Nc2ccc(OC)c(S(=O)(=O)N3CCCCC3)c2)cc1	0%	4.5µM*	3%	?	-97*	?
COc1ccc(C(=O)c2ccccc2)c(OCC(=O)NC2CC2)c1	-1%	-17%	-11%	?	?	0%
CCC(=O)Nc1ccc(C)cc1-c1nc2ccccc2n(CC(=O)Nc2ccccc2Cl)c1=O	.	.	-9%	.	10	.
COc1ccc(/C=C2\Sc3ccc(C(=O)NC4CC4)cc3N(C)C2=O)cc1OC	-4%	?	-6%	-1%	-29	?
COC(=O)c1cc2c(n(-c3ccccc3)c1=O)CCCC2=O	.	34%	.	.	-13	.
Cc1ccc(S(=O)(=O)NCCCNS(=O)(=O)c2ccccc2)cc1	-7%	-11%	-8%	20%	-19	42%
CCOc1ccccc1CNC(=O)c1cc2oc3ccccc3c2n1C	-3%	?	-1%	.	-85*	?
Cc1cccc(N(C(=O)CNC(=O)c2ccco2)C(C(=O)NCC2CCCO2)c2ccccc2)c1 (configuration not stated)	0%	13%	0%	27%	-7	2%
Cc1cccc(CN2CCN(C(=O)CCl)CC2)c1	-11%	?	35µM*	0.074µM*	-34	1.2µM*
CC(C)(C)NC(=O)N1CCC(C(=O)O)CC1	.	.	13%	.	10	.
CN1C(=O)Cc2cc(S(=O)(=O)N3CCN(c4cccc(Cl)c4)CC3)ccc21	0%	-22%	-4%	0%	-19	-4%
COc1ccccc1C(CC(=O)Nc1ccc(Cl)cc1)c1ccc(OC(C)C)cc1 (configuration not stated)	-12%	?	-11%	?	-35	1%
CC12CCC(O)CC1CCC1C2CCC2(C)C(C3=CC(=O)OC3)C(O)CC12O (configuration not stated)	.	?	.	.	-97*	.
Cc1cccc2c1N(C(=O)c1ccco1)C(C)(C)c1ssc(=S)c1-2	0%	9%	2%	5.2µM*	?	?
Cc1ccc(-c2noc(C3CCCN(C(=O)C4CCCCC4)C3)n2)o1 (configuration not stated)	0%	-11%	25µM*	1µM*	38	.
CCN1C(C(=O)c2ccccc2)=C(OC(=O)COc2ccc(C)cc2)c2ccccc2S1(=O)=O	.	.	10µM*	.	-32	.
COc1ccccc1NS(=O)(=O)c1cccc(NC(=O)NCCCl)c1	7%	10%	-7%	12µM*	10	0%
Cc1ccc(N2CCN(C(=S)Nc3ccc(Cl)cc3)CC2)cc1	-1%	-1%	-1%	16%	-26	32%
Cc1ccc(CSCCNS(=O)(=O)c2ccccc2)cc1	4%	-17%	-3%	1.5µM*	?	2%
CC12CCC(C(=O)Nc3ccc(Cl)cc3)([C@H](Br)C1=O)C2(C)C (some centres not stated)	0%	5%	7%	-13%	-61*	?
CCN(Cc1ccccc1)S(=O)(=O)c1ccc(S(=O)(=O)N(Cc2cccc(OC)c2)CC2CCCO2)cc1 (configuration not stated)	-1%	-8%	-8%	5.2µM*	-13	.
COc1ccc(CC(NC(C)=O)C(=O)NC2CCN(S(=O)(=O)c3ccccc3)CC2)cc1OC (configuration not stated)	1%	5%	-32%	5.2µM*	22	1%
CCOCc1cn(CC(=O)c2ccc([N+](=O)[O-])cc2)c(C)nc1=N	3%	?	-19%	.	-30	1µM*
CCc1cc2c(=O)c(-c3nc(C)cs3)c(CCCC(=O)O)oc2cc1O	0%	5%	0%	9.3µM*	4	3%
SMILES	SARS PLpro yeast	HCV inhibitor	Sm TGR inh	Pf growth 96h	HCMV inh	Pf growth 48h
O=C(OCc1cc(=O)n2nc(-c3cccs3)sc2n1)c1ccc(F)cc1	.	.	2%	.	9	.
O=C(CSc1nnc2c(n1)[nH]c1ccccc12)Nc1cccc(S(=O)(=O)N2CCOCC2)c1	-1%	?	2%	15µM*	-10	?
CC(=O)N1CCc2cc(S(=O)(=O)NCCC(=O)Nc3cccc(C)c3C)ccc21	6%	4%	-4%	3.7µM*	-30	?
CC1CCc2c(sc3nc(SCC(=O)O)n(-c4ccccc4)c(=O)c23)C1 (configuration not stated)	1%	13%	-4%	?	-12	-16%
NC(=O)C1CCN(c2oc(-c3ccccc3)nc2S(=O)(=O)c2ccc(Br)cc2)CC1	-4%	3%	?	?	21	?
Cc1cccc(NC(=O)c2cc3c(n(-c4ccccc4)c2=O)CCCC3=O)n1	0%	1%	32µM*	.	49	-1%
COc1ccc(/C=C2\SC(=S)N(CC(=O)NC3C=CS(=O)(=O)C3)C2=O)cc1 (configuration not stated)	8%	0%	-15%	0%	-40	14%
O=C(Nc1cccc([N+](=O)[O-])c1)c1ccc2c(c1)OCCO2	-39%	-21%	-1%	?	-107*	219%
O=C(NCC1CCCO1)C(c1ccc(F)cc1)N(CCCN1CCOCC1)C(=O)c1ccc(-c2ccccc2)[nH]1 (configuration not stated)	-2%	4%	2%	9%	2	13µM*
CCOC(=O)c1cnn(CCOC(=O)Cc2cccs2)c1NC(=O)Cc1cccs1	4%	-1%	-2%	9.3µM*	13	69%
CCCc1cc(=O)[nH]c(SCC(=O)N(C)C2CCCCC2)n1	-3%	3%	-7%	-24%	-11	?
CCOc1ccccc1C1C(C#N)=C(N)Oc2cc(C)n(Cc3ccccn3)c(=O)c21 (configuration not stated)	0%	-3%	35µM*	-3%	12	3%
CCOc1ccc(C(=O)Nc2ccc3[nH]ncc3c2)cc1	3%	-21%	5%	12µM*	180	183%
Cc1cc(-c2nc3ncccc3o2)ccc1NC(=S)NC(=O)C(C)C	0%	22%	.	40%	24	2%
O=C(NC(=S)NNS(=O)(=O)c1ccccc1)c1ccc([N+](=O)[O-])cc1	-6%	3%	20µM*	?	-21	-9%
CCOC(=O)c1c(NC(=O)c2cc3n(n2)C(C(F)(F)F)CC(c2cccs2)N3)sc(C)c1C (configuration not stated)	16%	-22%	-5%	?	?	8%
NC(=S)NN=C1c2ccccc2-c2ccccc21	-6%	6.3µM*	3%	28%	-87*	?
CC1CCCCC1NC(=S)NC(=O)c1cccs1 (configuration not stated)	-3%	-8%	22µM*	?	-32	?
Cc1ccc(NC(=O)C2CCCN(S(=O)(=O)c3c(C)noc3/C=C/N(C)C)C2)c(C)c1 (configuration not stated)	-4%	-11%	-7%	9.3µM*	14	?
